aSyn yeast rescue – inhibitors of alpha-synuclein toxicity in yeast; 94,000 tested, 0.02% active; Potency, µM (titrated, usually from 46.1 µM), usual class: activators; AID 1347070; S. cerevisiae alpha-synuclein toxicity rescue, BacTiter-Glo growth, 24 h; active = well fitted activation curve with a large enough effect
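Growth restoration measured by BacTiter-Glo luminescence after 24 hr at 30 deg C; alpha-synuclein yeast, raffinose-pregrown to mid-log, were added at OD600=0.02 in galactose medium onto pinned compounds.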
Each line names hits and unclear results; the compound was inactive in the other large screens. Many of the other results were omitted from the sample, so hits are more common in it than they were.

CCc1cccc(NC(=O)CN2C(=O)CN=C(c3ccccc3F)c3cc(Cl)ccc32)c1	aSyn yeast rescue 20µM
COc1ccc(NC(=O)CN2C(=O)CN=C(c3ccccc3)c3ccccc32)c(OC)c1	none
Cc1cccc(CN2C(=O)CN=C(c3ccccc3)c3cc(Cl)ccc32)c1	none
O=C1CN=C(c2ccccc2)c2cc(Cl)ccc2N1Cc1ccc(Cl)cc1	none
Nc1c(C(=O)Nc2ccc(OC(F)(F)F)cc2)sc2nc3c(cc12)N1CCC3CC1	none

Source: PubChem
